According to paper PMC4336329 (PLoS ONE, 2015):
Hit rate of the full screen: of about 310,000 compounds, about 14,000 (4.5%) showed an effect of 50% or more. Effects have a minus sign here. The sample as a whole holds a higher share of strong results than the screen did.

Each compound was assayed against human ether-à-go-go-related gene (hERG) potassium channel (human, UniProt Q12809) (assay: primary screen, population patch clamp on CHO cells stably expressing hERG; higher = less effect of the substance).
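Further: peak tail current of the secondary pulse compared with the same well before compound.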

Sequence of human ether-à-go-go-related gene (hERG) potassium channel (Q12809 whole entry, looked up): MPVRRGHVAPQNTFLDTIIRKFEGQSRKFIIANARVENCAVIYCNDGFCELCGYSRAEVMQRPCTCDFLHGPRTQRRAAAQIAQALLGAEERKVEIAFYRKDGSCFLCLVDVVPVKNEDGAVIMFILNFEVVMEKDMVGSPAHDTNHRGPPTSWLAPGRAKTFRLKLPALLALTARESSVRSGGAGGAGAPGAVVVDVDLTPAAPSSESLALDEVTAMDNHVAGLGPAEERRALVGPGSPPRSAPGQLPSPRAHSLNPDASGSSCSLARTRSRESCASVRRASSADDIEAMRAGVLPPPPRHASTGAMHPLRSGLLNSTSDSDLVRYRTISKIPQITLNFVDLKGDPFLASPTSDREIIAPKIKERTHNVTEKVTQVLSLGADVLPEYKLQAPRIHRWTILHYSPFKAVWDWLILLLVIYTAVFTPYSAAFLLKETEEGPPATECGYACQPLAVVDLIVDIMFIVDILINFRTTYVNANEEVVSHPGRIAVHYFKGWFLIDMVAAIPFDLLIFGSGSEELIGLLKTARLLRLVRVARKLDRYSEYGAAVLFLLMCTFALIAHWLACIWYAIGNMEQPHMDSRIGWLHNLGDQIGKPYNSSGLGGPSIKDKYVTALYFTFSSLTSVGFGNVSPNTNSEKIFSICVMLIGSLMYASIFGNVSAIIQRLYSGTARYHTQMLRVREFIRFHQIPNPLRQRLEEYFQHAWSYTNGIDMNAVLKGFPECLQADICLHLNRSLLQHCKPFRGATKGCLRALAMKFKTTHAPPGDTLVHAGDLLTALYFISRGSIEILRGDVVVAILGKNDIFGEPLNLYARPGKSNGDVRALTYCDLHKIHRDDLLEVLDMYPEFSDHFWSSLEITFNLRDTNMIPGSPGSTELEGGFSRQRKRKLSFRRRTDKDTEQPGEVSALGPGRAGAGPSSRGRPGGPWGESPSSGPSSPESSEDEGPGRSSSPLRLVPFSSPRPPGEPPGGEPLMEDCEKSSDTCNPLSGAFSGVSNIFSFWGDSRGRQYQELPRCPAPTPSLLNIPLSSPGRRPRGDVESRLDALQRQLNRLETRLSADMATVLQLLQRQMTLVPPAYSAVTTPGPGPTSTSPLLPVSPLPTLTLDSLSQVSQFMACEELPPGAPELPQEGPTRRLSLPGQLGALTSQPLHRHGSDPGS

Row | SMILES | hERG current change (%, negative = inhibition) at 10uM
1 | CCCN1C2CCCC1CC(NC(=O)c1ccc(F)cc1)C2 (stereo not shown) | -55.3%
2 | CCS(=O)(=O)NCC(c1cccnc1)N1CCN(c2ccc(F)cc2)CC1 (stereo not shown) | -7.91%
3 | COc1ccc(/C=C(\NC(=O)c2ccccc2)C(=O)N2CCN(C)CC2)cc1 | -76.3%
4 | CC(C)OCCCN1C=C2C(=O)C(C)(OC(=O)CCc3ccccc3)C(=O)C=C2C=C1c1ccc(C#N)cc1 (stereo not shown) | -71.3%
5 | Cc1ccc(S(=O)(=O)N/N=C/c2ccc(OS(=O)(=O)c3ccc(C)c([N+](=O)[O-])c3)cc2)cc1 | 7.76%
6 | CC(=O)c1c(C)[nH]c(C(=O)COc2cc(C)ccc2C(C)C)c1C | 14.1%
7 | O=C(NCc1ccc2c(c1)OCO2)C1CCCN(C(=O)c2ccc(Cl)cc2)C1 (stereo not shown) | -34.4%
8 | CCOC(=O)c1cnc2c(OC)cccc2c1Oc1ccccc1 | 3.3%
9 | O=C(c1ccc2nc(-c3ccco3)c(-c3ccco3)nc2c1)N1CCN(c2ccccc2)CC1 | -15.4%
10 | N#CC1=C(N)N(c2ccccc2Sc2ccccc2)C(=O)C1 | 3.4%
11 | CCn1c(-c2ccc(N(C)C)cc2)nc2ccccc21 | -50.3%
12 | Cc1ccc(C2=CC(c3ccccc3)n3ncnc3N2)cc1 (stereo not shown) | -15.8%
13 | Oc1nc(Nc2ccc(Cl)cc2Cl)sc1/C=C1\C=Nc2ccccc21 | 9.08%
14 | CCn1cc(CN2CCCC(C(=O)Nc3ccc(-c4cscn4)cc3)C2)c(C)n1 (stereo not shown) | -8.71%
15 | CCOC(=O)c1ccccc1NC(=O)COC(=O)C1CC(=O)N(CCc2ccccc2)C1 (stereo not shown) | -75.6%
16 | Clc1ccc(CSc2ccc(-c3cccnc3)nn2)cc1 | -48.6%
17 | Cc1ccc(/C=C/C(=O)Nc2cc(S(=O)(=O)N3CCOCC3)ccc2N2CCOCC2)cc1 | -43.2%
18 | CC(C)C(NC(=O)C1CCCCC1)C(=O)NCc1ccccn1 (stereo not shown) | 9.17%
19 | CCN(CC)C(=O)c1cccc(NC(=O)c2ccc3c(=O)n4c(nc3c2)CCC4)c1 | -10.7%
20 | COC(C(=O)Nc1ccc(S(=O)(=O)Nc2ccc(C)c(C)c2)cc1)c1ccccc1 (stereo not shown) | 15.3%
21 | Cn1c(OCc2ccc3c(c2)OCO3)nc2c1c(=O)n(Cc1cccc(Cl)c1)c(=O)n2C | -0.643%
22 | Cc1ccc(-n2c(O)c(/C=N/NC(=O)c3ccncc3)c(=O)[nH]c2=O)cc1C | 9.71%
23 | N#CCn1nnc(-c2ccc3c(c2)OCO3)n1 | -4.09%
24 | O=C(C1CCN(S(=O)(=O)c2cnc[nH]2)CC1)N1CCN(Cc2ccc3c(c2)OCO3)CC1 | 0.674%
25 | CCCCCCn1c(SCCN2CCOCC2)nc2c1c(=O)[nH]c(=O)n2C | -74.6%
26 | O=C(Cn1c(=O)oc2cc(S(=O)(=O)N3CCCC3)ccc21)N1CCc2ccccc2C1 | -32.3%

Row | SMILES | hERG current change (%, negative = inhibition) at 10uM
27 | Cc1ccc(CNC(=O)c2cc3c(-c4ccc(Cl)cc4)nn(C)c3s2)o1 | -8.27%
28 | Fc1cc(F)c2nc(Nc3nc4cc5c(cc4s3)OCO5)sc2c1 | 15.2%
29 | Clc1cccc(CSc2nnc(-c3ccccn3)n2Cc2ccco2)c1 | -35.7%
30 | COc1ccc(Cl)cc1N1CCN(CCNC(=O)Nc2ccccc2C)CC1 | -40.1%
31 | NC(=O)c1cc(S(=O)(=O)Nc2ccccc2)cs1 | 1.39%
32 | CC1(C)CC(=O)C(C=NCCN2CCN(C3CC(=O)N(c4ccc(Br)cc4)C3=O)CC2)=C(O)C1 (stereo not shown) | -19.3%
33 | CCOc1ccc(C(=O)CCN2CCCCCC2)cc1.Cl | -38.4%
34 | CN(Cc1cccs1)C(=O)c1cccc(S(=O)(=O)N2CCCCCC2)c1 | -59.9%
35 | CC(C)Cc1cc(CN2CCC(CO)(Cc3cccc(C(F)(F)F)c3)CC2)[nH]n1 | -78%
36 | NC(=O)c1noc(C(=O)N(CC(=O)NC2CCCC2)Cc2ccc3c(c2)OCO3)c1N | -7.94%
37 | O=C(CN1CCOCC1)NCc1ccccc1 | 17.4%
38 | COCCN1C=C2C(=O)C(C)(OC(=O)CCC(=O)OC)C(=O)C(Br)=C2C=C1c1ccc(OC)cc1 (stereo not shown) | 7.96%
39 | COc1ccccc1NC(=O)CSc1nc2c(sc3ccccc32)c(=O)n1CCN(C)C.Cl | 11.5%
40 | CSc1oc(-c2ccc(F)cc2)nc1S(=O)(=O)c1ccc(F)cc1 | 3.51%
41 | CCOC(=O)c1ccc2nc(NC(NC(C)=O)(C(=O)OC)C(F)(F)F)sc2c1 (stereo not shown) | 13.6%
42 | CCN1CCN(C(c2ccc(F)cc2)c2nnnn2Cc2ccc3c(c2)OCO3)CC1.Cl (stereo not shown) | -44%
43 | Cc1nc2sc(C(c3ccc(Cl)cc3)N3CCN(C(=O)c4ccco4)CC3)c(O)n2n1 (stereo not shown) | -60.1%
44 | Cc1cc(/C=C2/C(=O)N(C)C(=S)N2C)c(C)n1C1CC1 | 4.03%
45 | CCCCCCc1ccc(N2C[C@H](Cc3ccccc3)[C@@H](CC(=O)NCc3ccc(OC)cc3)C2=O)cc1 | -4.42%
46 | CCOC(=O)C1(CC2CC2)CCN(Cc2cn[nH]c2-c2ccccc2)CC1 | -79.5%
47 | COc1ccc(CCNc2cc(-c3ccccc3)nc3ncnn23)cc1 | -2.18%
48 | O=C(COc1ccc(Cl)cc1Cl)N/N=C1\CCCc2ccccc21 | 2.52%
49 | CCOc1cc2[nH]c(=O)n(CCCC(=O)NCc3ccco3)c(=O)c2cc1OCC | 5.83%
50 | Cc1ccc(N2C(=O)C(NC(=O)c3c(F)cccc3F)(C(F)(F)F)C3=C2CC(C)(C)CC3=O)cc1 (stereo not shown) | 9.34%
51 | CC(=O)Nc1cccc(NC(=O)CSc2nc(=O)n(CCCN3CCOCC3)c3c2CCC3)c1 | 0.499%
52 | O=C(Nc1ccc(Cl)cc1Cl)C1CCC(=O)N1Cc1ccccc1Cl (stereo not shown) | -2.67%
